Where “and” joins values, the source holds several entries; their conditions need not be identical. Equal values may be shown once. Calls of active or inactive are those of the source.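 Rule for the calls, unless noted: active = thallium flux through the channel raised or lowered by more than 3 SD from vehicle-only wells, actives on both sides; inactive = the rest.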

A short description of experiment [1]: P. berghei load reduction in hepatocytes – cell-based, HepG2, luciferase luminescence, HepG2 viability, primary screen (AID 624349; in the data active = parasite load remaining mostly below about 12%, no sharp cut-off; inactive = mostly above about 10%;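 note: 100% = mean of DMSO negative control wells on the same plate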). The settings on record: P. berghei liver stage in HepG2, luciferase luminescence, concentration not given here; parasite load remaining: stronger effect = lower value; viability: measured here: HepG2 viability without parasites.
A short description of experiment [2]: signal quenchers or enhancers, Cy5 substrate/SSB – biochemical, NIH Clinical Collection, E. coli SSB, artefact control for HCV NS3 helicase inhibitor project (AID 743268; call rule not given here). The settings on record: Cy5-oligo bound E. coli SSB, fluorescence interference.
The subject of experiment [3] is Hepatitis C virus NS3 helicase. Kind of experiment: blockers of NS3h binding to DNA – biochemical, fluorescence polarization, NIH Clinical Collection, primary screen (AID 743270; call rule not given here). Particulars: NS3 helicase binding to Cy5-dT15 DNA, stronger effect = higher value, concentration not given here. (In fluorescence polarisation assays a small probe gives low polarisation when free and higher when bound to something large.)

For experiment [4], the target named is Single-stranded DNA-binding protein (Escherichia coli (strain K12)) (UniProt P0AGE0). Put plainly: SSB-ssDNA binding inhibitors – biochemical, fluorescence polarization, NIH Clinical Collection, counter-screen for HCV NS3 helicase inhibitor project (AID 743271; in the data active = inhibition above about 28%). Particulars: E. coli SSB-DNA binding, stronger effect = higher value, concentration not given here.
The nature of experiment [5]: compounds distorting NS3 helicase fluorescence signal – biochemical, NIH Clinical Collection, artefact control for HCV NS3 helicase inhibitor project (AID 743272; call rule not given here;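 note: HCV NS3 helicase with a Cy5 labelled single stranded DNA probe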). The settings on record: fluorescence interference counterscreen, HCV NS3 helicase assay; stronger effect = lower value. (Counterscreens check selectivity or assay interference.)
The test system of experiment [6] is Neuropilin-2 / VEGF-C interaction (human). Kind of experiment: small molecules blocking Neuropilin-2/VEGF-C interaction – biochemical, microplate binding format, z-score (AID 743281; call rule not given here). Particulars: microplate NRP2/VEGF-C binding assay; stronger effect = lower value.
A short description of experiment [7]: modulation of C. elegans fzo-1 (AID 1259413; call rule not given here;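 note: fzo-1 mutant C. elegans worms in liquid wells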). Particulars: C. elegans fzo-1 modulator screen, mean read-out; stronger effect = higher value.
Experiment [8] can be described thus: viability loss with induced miR-34 in A549 – imaging, A549 dox-inducible miR-34, nuclei and caspase counts, primary screen (AID 1347080;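 active = compounds whose cell count with miR-34 switched on is under 0.7 times the count with it off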). Particulars: A549 miR-34 inducible, Hoechst nuclei count, 48 h.
Experiment [9] is described as follows: galactose survival enhancers in mitochondrial complex I cybrids – cell-based, galactose medium, ATP luminescence, primary screen (AID 1645843;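 active = z-score of at least 1.8 in each of two replicates, scored against plate mean and spread of sample wells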;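 note: positive z means more ATP and so rescue of galactose-driven cybrid death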). Particulars: complex I mutant cybrid cells, 72 h, stronger effect = higher value.
Experiment [10] relates to F380Y. Kind of experiment: BK channel mutant inhibitors and activators – cell-based, U2OS BacMam, thallium flux, beta subunits, selectivity assay, profiling panel (AID 1259406).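 Note: initial slope of Thallos dye fluorescence rise after thallium is added; log ratio against the mean of 0.3% DMSO vehicle wells on the same plate.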 Particulars: U2OS BacMam BK variants, at 30 µM.
In experiment [11] the test system is F380Y/beta1. Described as above. Particulars: U2OS BacMam BK variants, at 30 µM.
In experiment [12] the test system is F380Y/beta2Delta. The description is as above. The settings on record: U2OS BacMam BK variants, at 30 µM.
The test system of experiment [13] is F380Y/beta4. The experiment is described as above. The settings on record: U2OS BacMam BK variants, at 30 µM.
Experiment [14] addresses Calcium-activated potassium channel subunit alpha-1 (Homo sapiens) + Leucine-rich repeat-containing protein 26 (Homo sapiens) (UniProt Q12791+Q2I0M4). Described as above. Particulars: U2OS BacMam BK variants, F380Y/Slo1WT/gamma1, at 30 µM.
Experiment [15] concerns R275C. Described as above. The settings on record: U2OS BacMam BK variants, at 30 µM.
In experiment [16] the test system is R275C/beta1. The experiment is described as above. Particulars: U2OS BacMam BK variants, at 30 µM.
In experiment [17] the test system is R275C/beta2Delta. The experiment is described as above. The settings on record: U2OS BacMam BK variants, at 30 µM.
The test system of experiment [18] is R275C/beta4. The description is as above. The settings on record: U2OS BacMam BK variants, at 30 µM.
Experiment [19] deals with R275C/Slo1WT/beta2. The description is as above. The settings on record: U2OS BacMam BK variants, at 30 µM.
Experiment [20] can be described thus: MELAS cybrid and Rieske KO viability enhancers – cell-based, MELAS cybrids, Rieske KO mouse fibroblasts, CellTiter-Glo, primary screen (AID 1508586;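 active = mean z-score across replicates of 1.96 or higher in either the MELAS or the Rieske mutant cell line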;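 note: z relative to plate mean and SD of compound and empty wells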). The settings on record: low glucose. A general note: ATP-based viability assays read luminescence as a measure of living cells.
Where [21] appears, read: stronger effect = lower value, cell number ratio, induced over uninduced.
Setting [22] is: measured here: relative caspase fold change +Dox/-Dox.
[23] abbreviates: measured here: total cells with miR-34 induction, stronger effect = lower value.
Setting [24] is: measured here: total cells without miR-34 induction.

Chain of Calcium-activated potassium channel subunit alpha-1 (Homo sapiens) + Leucine-rich repeat-containing protein 26 (Homo sapiens) (Q2I0M4 whole entry, looked up, one chain of several): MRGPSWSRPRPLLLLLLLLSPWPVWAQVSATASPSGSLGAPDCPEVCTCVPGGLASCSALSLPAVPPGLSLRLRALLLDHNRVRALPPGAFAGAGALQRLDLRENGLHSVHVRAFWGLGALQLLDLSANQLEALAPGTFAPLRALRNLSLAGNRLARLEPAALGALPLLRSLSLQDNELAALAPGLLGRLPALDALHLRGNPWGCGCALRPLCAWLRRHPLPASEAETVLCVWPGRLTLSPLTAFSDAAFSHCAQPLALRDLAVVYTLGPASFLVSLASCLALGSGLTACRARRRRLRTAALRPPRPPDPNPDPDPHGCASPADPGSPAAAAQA

The viability is a read-out of living cells in per cent, often relative to untreated cells. By inhibition is commonly meant the change of the read-out against control, counted positive when it falls. For `CC(COc1ccccc1Cc1ccccc1)N1CCCCC1` (stereo not given), the parasite load remaining in experiment [1] was 25.1% (inactive). For the same molecule, the viability in [1] worked out at 82.3%. Besides, the values for the fluorescence ratio in [2] and in [5] were 1.04 (inactive) and 1.01 (inactive), respectively. The values for the inhibition in [3] and in experiment [4] were -2.77% (inactive) and 3.75% (inactive), respectively. The figures for the z-score in experiment [6] and in experiment [9] were -1.06 (inactive) and -1.81 (inactive), respectively. Besides, the mean signal in experiment [7] is 222 (inactive). For the same molecule, the values for the fold change in experiment [8] (setting [21]) and in [8] (setting [22]) were 0.815 (inactive) and 2.34, respectively. Besides, the cell count came to 6390 in experiment [8] (setting [23]) and 7840 in [8] (setting [24]). The log fold change Tl+ flux in experiment [10] is 0.0907 (inactive); in [11] it was 0.236 (active); in experiment [12] it was -0.0416 (inactive); in experiment [13], 0.194 (active); in experiment [14], -0.0112 (inactive); in experiment [15], -0.246 (active). The log fold change Tl+ flux in experiment [16] is 0.252 (active); in [17], 0.0368 (inactive); in [18], -0.00829 (inactive); in experiment [19] it was -0.0412 (inactive).
As to `CCCCC(=O)OC1(C(=O)CO)CCC2C3CCC4=CC(=O)CCC4(C)C3C(O)CC21C` (stereo not given), the parasite load remaining in experiment [1] is 89.7% (inactive). In experiment [1], this molecule had a viability of 100%. Besides, the fluorescence ratio in experiment [2] was 1.04 (inactive); in experiment [5], 1.01 (inactive). Further, the inhibition in experiment [3] is -5.91% (inactive); in experiment [4], -5.05% (inactive). Moreover, in experiment [7], the mean signal was 256 (inactive). Moreover, the fold change in experiment [8] (setting [21]) is 0.983 (inactive); in experiment [8] (setting [22]) it was 2.66. In addition, the cell count in [8] (setting [23]) is 6880; in experiment [8] (setting [24]), 7000. For the same molecule, the z-score in [9] was 0.245 (inactive). The log fold change Tl+ flux in experiment [10] is -0.858 (active); in experiment [11], -0.315 (active); in experiment [12], -0.396 (active); in experiment [13], -0.379 (active); in [14] it was -0.495 (active); in [15] it was 0.0146 (inactive). Besides, the log fold change Tl+ flux in experiment [16] is 0.44 (active); in [17], 0.266 (active); in experiment [18], 0.327 (active); in experiment [19] it was -0.00582 (inactive).
Regarding `CCC(C)n1ncn(-c2ccc(N3CCN(c4ccc(OCC5COC(Cn6cncn6)(c6ccc(Cl)cc6Cl)O5)cc4)CC3)cc2)c1=O` (stereo not given), in [1], the parasite load remaining was 26.8% (inactive) and 13.6% (inactive). Also, the viability in [1] is 59.8% and 65%. The fluorescence ratio in experiment [2] is 0.99 (inactive); in experiment [5], 1 (inactive). Also, the inhibition in [3] was 2.77% (inactive); in [4], -1.64% (inactive). Further, the z-score in experiment [6] is 0.805 (inactive); in experiment [20] (MELAS cybrid survival, CellTiter-Glo 48 h, stronger effect = higher value), -0.416 (inactive) and -0.441 (inactive); in [20] (Rieske KO mouse fibroblast survival, CellTiter-Glo 72 h), 0.947 and 1.02; in [9], -1.48 (inactive) and 0.09 (inactive). The mean signal in [7] was 270 (inactive). Also, the fold change in experiment [8] (setting [21]) is 0.793 (inactive) and 0.866 (inactive); in experiment [8] (setting [22]), 1.39 and 1.62. The cell count is 5650 and 9680 in experiment [8] (setting [23]); 7130 and 11200 in experiment [8] (setting [24]). Besides, the log fold change Tl+ flux in [10] was 0.0299 (inactive); in experiment [11] it was 0.0346 (inactive); in [12] it was -0.00576 (inactive); in experiment [13], 0.0111 (inactive); in experiment [14] it was 0.0139 (inactive); in experiment [15], -0.015 (inactive). In addition, the log fold change Tl+ flux in [16] is 0.0149 (inactive); in [17], 0.0172 (inactive); in [18], -0.00424 (inactive); in experiment [19] it was 0.0617 (inactive).

For the origin of these results see PubChem BioAssay.
